In PubChem BioAssay AID588795 (National Center for Advancing Translational Sciences (NCATS), 2011):
“And” between values parts separate entries of the source, which are not always exact repeats. Equal entries are not always repeated. The campaign covered roughly 390,000 compounds. About 1,400 (0.36%) were called active. About 2% were inconclusive and are not listed. The call rests on the fitted dose curve; in most records, active means well fitted inhibition curve with a large enough effect; inconclusive means small, poorly fitted or top-dose-only effect; inactive means no such curve, though single readings can be large or run the other way. Shown is part of a subset that was picked to be rich in actives. Where a call stands in place of a potency, no number is given.

biological target: Flap endonuclease 1 (Homo sapiens) (UniProt P39748); experiment: qHTS Assay for the Inhibitors of Human Flap endonuclease 1 (FEN1).; further: nearly all actives have a fitted effect of over 65% in size; conditions: Recombinant FEN1 flap cleavage, fluorescence, 15 min; series mostly up to 114 µM
Sequence (P39748 whole entry, looked up): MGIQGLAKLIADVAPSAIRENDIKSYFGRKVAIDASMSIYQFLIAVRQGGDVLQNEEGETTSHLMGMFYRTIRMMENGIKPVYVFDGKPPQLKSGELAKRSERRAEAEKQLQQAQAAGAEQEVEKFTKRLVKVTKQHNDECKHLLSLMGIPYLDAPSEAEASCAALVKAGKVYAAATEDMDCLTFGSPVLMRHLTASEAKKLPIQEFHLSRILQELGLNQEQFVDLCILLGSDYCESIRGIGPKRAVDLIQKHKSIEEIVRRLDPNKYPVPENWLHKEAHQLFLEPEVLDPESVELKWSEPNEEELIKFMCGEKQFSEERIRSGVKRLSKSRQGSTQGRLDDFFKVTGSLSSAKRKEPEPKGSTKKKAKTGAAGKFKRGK
Procedure, shortened: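 Nuclease activity of 10 nM FEN1 was measured after 15 min of room-temperature exposure to titrated compounds, by adding 50 nM flap substrate and reading plates at 0 and 15 min.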
Potency means the concentration at half of the fitted maximal effect.

| Structure (SMILES) | Potency |
| --- | --- |
| Brc1cccc[n+]1Cc1cccc(C[n+]2ccccc2Br)c1 | inactive |
| CCN(CC)C(=O)CSC(Nc1cccc(F)c1)=C(C#N)C#N | inactive |
| COc1cc(C(=O)Nc2ccc(-n3c(C)nc4ccccc4c3=O)cc2)cc(OC)c1OC | inactive |
| CCOc1ccccc1N(CC)C(=O)Nc1cn(C)c(=O)c2ccccc12 | inactive |
| COc1ccc(CCNC(=O)C(=O)NCC(c2ccco2)S(=O)(=O)c2cccs2)cc1OC (stereo not given) | inactive |
| Cc1cccc(OP(=O)(Nc2c(C)n(C)n(-c3ccccc3)c2=O)Oc2cccc(C)c2)c1 | inactive |
| COc1ccc(C2Nc3ccc(NC(=O)COC(C)=O)cc3C(=O)N2Cc2ccccc2)cc1COc1ccc(NC(C)=O)cc1 (stereo not given) | inactive |
| Cc1cc(C)c2nc3nc(C)cc(C)c3c(N)c2c1 | 39.8 µM (active) |
| Cc1ccc(Nc2nnc(-c3ccc(C)c(S(=O)(=O)N4CCCCC4)c3)c3ccccc23)cc1 | inactive |
| CC(=O)Nc1cccc(C(=O)OCC(=O)c2ccc3c(c2)OCO3)c1 | inactive |
| CCOc1cc(C(=O)O)ccc1OCCOc1ccccc1 | inactive |
| CCN(CC)c1nc(C#N)nc(OC)n1 | inactive |
| O=S(=O)(c1cccc(C(F)(F)F)c1)N1CCN(c2nc(-c3cccs3)nc3ccccc23)CC1 | inactive |
| O=[N+]([O-])c1c(NCCO)cc(Sc2nc3ccccc3s2)c2nonc12 | 44.7 µM (active) |
| CCN(CC)N=Nc1cccc(NC(C)=O)c1 | 89.1 µM (active) |
| COc1ccc(Cn2c(=O)[nH]c3cc(C(=O)N4CCN(C(=O)c5ccco5)CC4)ccc3c2=O)cc1 | inactive |
| COc1cc2nc(C#Cc3nc4cc(OC)c(OC)cc4[nH]3)[nH]c2cc1OC | inactive |
| CCOC(=O)c1sc2nc(CSCC(=O)OCc3ccc(C(=O)OC)o3)[nH]c(=O)c2c1C | inactive |
| O=C(O)C(c1ccccc1)N1C(=O)/C(=C\c2ccc(-c3cccc(Cl)c3)o2)SC1=S (stereo not given) | 17.8 µM (active) |
| COc1ccc(Cl)cc1NC(=O)CCn1c(=O)c2cccn2c2ccccc21 | inactive |
| Cc1cccc(C2CC(=O)Oc3c2c(=O)n(C)c2ccccc32)c1 (stereo not given) | inactive |
| Nc1ccccc1SC(C[N+](=O)[O-])c1ccccc1 (stereo not given) | 15.8 µM (active) |
| O=c1[nH]c2ccccc2n2c(-c3ccccc3)nnc12 | 79.4 µM (active) and 20 µM (active) |
| CCN(CC)c1ccc(/C=C/c2c(C)cnc3ccc(C)cc23)cc1 | inactive |
| Cc1ccc(-n2ncc3c(NCCCn4ccnc4)ncnc32)cc1Cl | inactive |

| Structure (SMILES) | Potency |
| --- | --- |
| Cn1cccc1/C=C1\SC(=S)N(NC(=O)c2ccc(Cl)cc2)C1=O | inactive |
| Cc1cc(-c2n[nH]c(=S)n2/N=C/C(Br)=C/c2ccccc2)n[nH]1 | inactive |
| C#CCOCCOCCOCCNc1nc(N2CCN(C(=O)Cn3cc(CCO)nn3)CC2)nc(N2CCN(C(=O)[C@H](CCCCN)n3cc(CCCC)nn3)CC2)n1 | inactive |
| O=C(CCS(=O)(=O)c1ccccc1)N(Cc1cccnc1)c1nc2c(F)cccc2s1 | inactive |
| CCc1ccc(NC(=O)c2sc3nc4c(cc3c2N)CN(CC)CC4)cc1 | inactive |
| CCOC(=O)C1Nc2ccc(C(F)(F)F)cc2C2C=CCC12 (stereo not given) | inactive |
| O=C(COC(=O)CCCN1C(=O)c2cccc3cccc(c23)C1=O)NC1CCS(=O)(=O)C1 (stereo not given) | inactive |
| COC(=O)c1ccc2c(c1)N(CC(=O)Nc1ccc(C)c(C)c1)C(=O)c1ccccc1S2 | inactive |
| O=C(C1COc2ccccc2O1)N(Cc1cccnc1)c1nc2c(F)cc(F)cc2s1 (stereo not given) | inactive |
| O=c1cc(-c2ccccc2)n2c(SCc3ccccc3)nnc2[nH]1 | inactive |
| CN(C)c1ccc(/C=C/c2sc3ccccc3[n+]2C)cc1 | 50.1 µM (active) |
| CCc1c(C)nc2c(OC)cccc2c1Cl | inactive |
| O=C(O)c1c(Br)c(Br)c(Br)c(Br)c1C1c2ccc(O)cc2Oc2cc(O)ccc21 | 3.98 µM (active) |
| CN=C1S/C(=C\c2c(OC)cc(OC)cc2OC)C(=O)N1C | inactive |
| CCCCNC(=O)Cn1c(SCc2cccc(Cl)c2)nc2ccncc21 | inactive |
| C#CCOCCOCCOCCNc1nc(N2CCN(C(=O)CCCCCCCCCCNC(=O)Cn3cc(CCCCCN)nn3)CC2)nc(N2CCN(C(=O)CCCCCCCCCCNC(=O)[C@H](CO)n3cc(CCCSC)nn3)CC2)n1 | 39.8 µM (active) |
| O=C(c1cnn2c1NC(=C1CC1)C=C2C(F)F)N1CCc2ccccc2C1 | inactive |
| O=S(=O)(Nc1cccc2cccnc12)c1cccc2cccnc12 | inactive |
| O=C(c1ccco1)N(Cc1cccs1)c1ccc(O)cc1 | inactive |
| N#Cc1ccc[n+](CC(=O)c2ccc(O)c(O)c2)c1 | 2 µM (active) |
| OC[C@@H]1O[C@H](n2cnc3c(SCc4ccccc4)ncnc32)[C@H](O)[C@H]1O | inactive |
| CN(CCC#N)c1ccc(C=O)cc1 | inactive |
| CNc1ccc(-c2nc(-c3ccco3)no2)cc1[N+](=O)[O-] | inactive |
| OC(Cc1ccc2ccccc2n1)c1ccc(Cl)c(Cl)c1 (stereo not given) | inactive |
| Cc1ccc(NC2=C(c3ccc(C(F)(F)F)cc3)C(=O)c3ccccc32)cc1F | inactive |
